# In PubChem BioAssay (NCATS):
# Results filed as inconclusive are left out. Where a call stands in place of a potency, no number is given. Active and inactive are the calls of the source. Unless noted, the call rests on the fitted dose curve; in most records, active means well fitted curve in the direction sought with a large enough effect in the repeat runs; inconclusive means weak or mixed curves; inactive means no such curve, though single readings can be large; an effect the other way counts as inactive or inconclusive.
# Legend:
# [1] = A High-Content qHTS Against Drug Library for the Identification of Small Molecules that Inhibit DYT1 Early Onset Primary Dystonia-Associated Cell Pathology (AID 1645839; calls by dose curve; further: potency means the concentration at half of the fitted maximal effect)
# In short: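 Induced EGFP-delE TorsinA cells are imaged after 48 h of compound treatment. Punctate fusion-protein distribution gives the %pathology value, while nuclei counts flag toxicity. Wild-type EGFP-hTOR1A cells define the normal pattern.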
# [2] = molecular target: Cytochrome P450 2D6 (Homo sapiens) (UniProt P10635); experiment: Cytochrome P450 family 2 subfamily D member 6 (CYP2D6) small molecule antagonists: luciferase biochemical (cell-free) qHTS assay (AID 1645840); further: nearly all actives have a fitted effect of over 55% in size; further: potency means the concentration at half of the fitted maximal effect
# In short: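 P450-Glo CYP2D6 system: proluciferin substrate converted by enzyme to luciferin, read by luminescence proportional to activity. Enzyme-substrate mix with compound 10 min at room temperature, then NADPH regeneration 1 h before detection reagent.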
# [3] = molecular target: Cytochrome P450 2C9 (Homo sapiens) (UniProt P11712); experiment: Cytochrome P450 family 2 subfamily C member 9 (CYP2C9) small molecule antagonists: luciferase biochemical (cell-free) qHTS assay (AID 1645842); further: nearly all actives have a fitted effect of over 55% in size; further: potency means the concentration at half of the fitted maximal effect
# In short: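 P450-Glo CYP2C9 system: proluciferin substrate with enzyme in mix containing 0.4% BSA, 10 min at room temperature, then NADPH regeneration solution added and incubated 1 h at 37C. Detection reagent stopped reaction; luminescence read after 20 min as RLU.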
# [4] = Cytotoxicity counterscreen for inhibitors of SARS-CoV-2 cell entry (AID 1645845; calls by dose curve; further: nearly all actives have a fitted effect of over 50% in size); settings: outcome: dose series up to 57.1 µM unless noted
# In short: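 After a 15 min room-temperature ATPLite 1step step, luminescence reflected ATP remaining in HEK293-ACE2 cells exposed to compound for 1 h plus 48 h at 37 C, with percent activity set by cell and no-cell controls.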
# [5] = Primary qHTS to identify inhibitors of SARS-CoV-2 cell entry (AID 1645846; calls by dose curve; further: nearly all actives have a fitted effect of over 45% in size; further: potency means the concentration at half of the fitted maximal effect); settings: activity change, negative = inhibition: at 57.1 µM (top of the series) unless noted
# In short: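 Luminescence readout (Bright-Glo luciferase) 48 h after pseudoparticle addition. HEK293-ACE2 cells, 1500/well; compound pre-incubation 1 h; Normalized to spike PP and bald PP.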
# [6] = Confirmatory qHTS to identify inhibitors of SARS-CoV-2 cell entry (AID 1645844; calls by dose curve; further: potency means the concentration at half of the fitted maximal effect; nearly all actives have a fitted effect of over 45% in size); settings: SARS-CoV-2 pseudotyped particle cell entry, luciferase
# In short: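 Using stable human ACE2 Expi293F cells, compounds preincubated 1 hr before spike pseudoparticle infection; luciferase signal after 48 hr at 37C, 5% CO2, normalised to spike PP and no-fusion-protein PP wells.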
# [7] = VSVG counterscreen qHTS to identify inhibitors of SARS-CoV-2 cell entry (AID 1645847; calls by dose curve; further: potency means the concentration at half of the fitted maximal effect; nearly all actives have a fitted effect of over 65% in size); settings: VSV-G pseudotyped particle entry, luciferase
# In short: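 HEK293-ACE2 cells (Expi293F stably expressing human ACE2) were pretreated with compound for 1 h at 37 °C, then infected with MLV-based VSV-G pseudotyped particles for 48 h. Luciferase luminescence was normalized to VSV-G PP and bald PP wells.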
# Cytochrome P450 2C9 (Homo sapiens), sequence (P11712 whole entry, looked up): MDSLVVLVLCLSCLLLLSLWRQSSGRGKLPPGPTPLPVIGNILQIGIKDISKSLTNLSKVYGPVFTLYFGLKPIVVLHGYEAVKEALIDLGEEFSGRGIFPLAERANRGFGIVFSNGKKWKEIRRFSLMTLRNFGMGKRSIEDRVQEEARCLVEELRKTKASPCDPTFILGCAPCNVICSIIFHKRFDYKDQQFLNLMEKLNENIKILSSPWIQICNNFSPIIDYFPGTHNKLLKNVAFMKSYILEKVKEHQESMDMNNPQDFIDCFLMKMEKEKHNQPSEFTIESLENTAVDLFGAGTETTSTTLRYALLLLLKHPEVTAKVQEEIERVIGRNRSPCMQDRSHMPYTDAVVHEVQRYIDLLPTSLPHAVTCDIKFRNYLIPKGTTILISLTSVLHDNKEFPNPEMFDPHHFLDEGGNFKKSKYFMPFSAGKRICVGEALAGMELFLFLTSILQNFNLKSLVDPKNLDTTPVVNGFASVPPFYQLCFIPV
# Cytochrome P450 2D6 (Homo sapiens), sequence (P10635 whole entry, looked up): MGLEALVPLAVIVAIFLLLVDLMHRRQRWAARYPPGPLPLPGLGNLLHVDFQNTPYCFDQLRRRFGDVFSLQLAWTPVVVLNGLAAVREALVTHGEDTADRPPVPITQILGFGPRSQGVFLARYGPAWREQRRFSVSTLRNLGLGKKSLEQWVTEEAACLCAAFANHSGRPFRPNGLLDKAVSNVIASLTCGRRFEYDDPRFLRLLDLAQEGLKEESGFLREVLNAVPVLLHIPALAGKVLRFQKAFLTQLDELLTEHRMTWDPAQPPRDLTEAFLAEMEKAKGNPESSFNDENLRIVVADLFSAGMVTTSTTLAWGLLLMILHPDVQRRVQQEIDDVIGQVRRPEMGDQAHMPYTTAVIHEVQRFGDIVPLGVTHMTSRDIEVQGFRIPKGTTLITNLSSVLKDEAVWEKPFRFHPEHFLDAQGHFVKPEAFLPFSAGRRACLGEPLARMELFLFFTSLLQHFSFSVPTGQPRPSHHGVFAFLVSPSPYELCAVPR
compound,measurement,setting,value
CCCSP(=O)(OCC)SCCC,Potency,[1],inactive
same,Potency,[2],58.4 µM (active)
C[CH2][Hg][S]c1ccccc1C(=O)O,Potency,[1],5.01 µM (active)
same,Potency,[3],3.47 µM (active)
COc1ccc(OC)c(C(O)C(C)N)c1 (stereo unspecified),Potency,[2],inactive
same,Potency,[3],inactive
same,outcome,[4],inactive
C/C(O)=C(\C#N)C(=O)Nc1cc(Br)ccc1Br,"activity change, negative = inhibition",[5],-10.6%
O=C1OC2(c3cc(Br)c(O)cc3Oc3c2cc(Br)c(O)[c]3[Hg])c2ccccc21 (stereo unspecified),Potency,[5],10 µM (active)
ClC1C(Cl)C(Cl)C(Cl)C(Cl)C1Cl (stereo unspecified),Potency,[2],inactive
same,Potency,[3],inactive
same,outcome,[4],inactive
same,Potency,[5],inactive
CCOc1ccccc1-n1c(C(C)N2CCN(C(=O)COc3ccc(Cl)cc3)CC2)nc2ccccc2c1=O (stereo unspecified),Potency,[2],inactive
same,Potency,[3],13.5 µM (active)
same,Potency,[6],0.0192 µM (active)
same,Potency,[5],10 µM (active)
same,Potency,[7],19.2 µM (active)
CCCCCCCCOC(=O)c1ccccc1C(=O)OCCCCCCCC,Potency,[2],inactive
C[C@@](O)(COc1ccc(C#N)cc1)C(=O)Nc1ccc(C#N)c(C(F)(F)F)c1,Potency,[3],1.51 µM (active)
CC1CCC(C(C)C)C(OC(=O)c2ccccc2N)C1 (stereo unspecified),Potency,[2],inactive
same,Potency,[3],2.68 µM (active)
same,"activity change, negative = inhibition",[5],-3.33%
CCNCC(O)c1cccc(O)c1 (stereo unspecified),Potency,[2],inactive
same,Potency,[3],inactive
same,"activity change, negative = inhibition",[5],-13.6%
Clc1ccc(OCC2=NCCN2)cc1Cl,Potency,[2],8.49 µM (active)
same,Potency,[3],inactive
CCNC(C)Cc1cccc(C(F)(F)F)c1 (stereo unspecified),Potency,[2],3.79 µM (active)
COCC(C)N(C(=O)CCl)c1c(C)csc1C (stereo unspecified),Potency,[2],inactive
same,Potency,[3],13.5 µM (active)
Cc1cn(C[C@H](N)C(=O)O)c(=O)n(Cc2cc(-c3ccccc3)sc2C(=O)O)c1=O,Potency,[2],inactive
same,Potency,[3],inactive
COc1cc(C)[nH]c(=O)c1CNC(=O)c1c(C)n([C@H](C)C2CCOCC2)c2ccccc12,Potency,[2],inactive
same,Potency,[3],13.5 µM (active)
same,outcome,[4],inactive
